{
  "source": "PubChem BioAssay AID493185",
  "about": "(National Center for Advancing Translational Sciences (NCATS), 2011)",
  "note": "Active and inactive are the calls of the source. Entries that show only a call come without a potency. Calls come from the whole dose curve; as a rule, active = well fitted activation curve with a large enough effect; inconclusive = small, poorly fitted or top-dose-only effect; inactive = no such curve, though single readings can be large or run the other way.",
  "data": [
    {"test": "Counterscreen for Identifying a Potential Treatment of Ataxia-Telangiectasia: Hit Validation", "conditions": "cell-free AlphaLISA/AlphaScreen artifact counterscreen, PBS only, no cells; series mostly up to 76.9 µM", "procedure,_shortened": "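Without cells, compounds at up to 76.7 uM final were combined with premixed anti-pKAP1/anti-KAP1 AlphaLISA bead reagents, protease inhibitors and lysis buffer; signal read after 6 hr at 25C to flag assay-platform artifacts.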", "values": [
      {"smiles": "Clc1cccc(CN2CCC(Cc3ccccc3)CC2)c1", "Potency": "inactive"},
      {"smiles": "O=C(Nc1ccccc1Oc1ccccc1)c1cccs1", "Potency": "inactive"},
      {"smiles": "O=C(NC12CC3CC(CC(C3)C1)C2)c1cccc(OC(F)F)c1", "Potency": "inactive"},
      {"smiles": "COc1ccc2c(c1)cc(C(=O)N[C@H](C(=O)N1CCC(C(=O)O)CC1)C(C)C)n2C", "Potency": "inactive"},
      {"smiles": "O=C(N/N=C/c1ccncc1)c1ccc(COc2cccc3cccnc23)cc1", "Potency": "inactive"},
      {"smiles": "COc1cccc(CNCc2ccc(OC)c3ccccc23)c1OC", "Potency": "inactive"},
      {"smiles": "CC1CCCC(C)N1CCCNC(=O)Cn1ncc2c3ccccc3n(C)c2c1=O", "note": "(configuration not stated)", "Potency": "inactive"},
      {"smiles": "C[C@@H]1Cc2c(O)c(O)cc(O)c2C(=O)O1", "Potency": "inactive"},
      {"smiles": "COc1ccc(CNC(=O)COc2cccnc2[N+](=O)[O-])cc1OC", "Potency": "inactive"},
      {"smiles": "O=C(COc1ccccc1Cl)NCCCNC(=O)c1cnccn1", "Potency": "inactive"},
      {"smiles": "Cc1nn(CC(=O)N(C)Cc2ccc(F)cc2)c(C)c1[N+](=O)[O-]", "Potency": "inactive"},
      {"smiles": "O=C(CN1CCN(Cc2ccccc2)CC1)Nc1ccc(Cl)cc1", "Potency": "inactive"},
      {"smiles": "Cc1cccc(C)c1NC(=O)COC(=O)c1cc(=O)c2ccccc2o1", "Potency": "inactive"},
      {"smiles": "S=c1[nH]nc(COc2ccccc2)n1/N=C/c1ccccc1Cl", "Potency": "inactive"},
      {"smiles": "Fc1ccc(C2=NOC(c3nnc(-c4ccccc4)o3)C2)cc1", "note": "(configuration not stated)", "Potency": "inactive"},
      {"smiles": "COc1ccc(OC)c(C2CC(c3ccccc3)=NN2C(=S)Nc2ccccc2)c1", "note": "(configuration not stated)", "Potency": "inactive"},
      {"smiles": "CN(C)S(=O)(=O)c1cccc(C(=O)N=C2N=C3C=CC(Cl)=CN3Cc3ccccc32)c1", "Potency": "inactive"},
      {"smiles": "CN(C)c1cc(Nc2ccc(O)cc2)c([N+](=O)[O-])c2nonc12", "Potency": "inactive"},
      {"smiles": "CCC(C)N1C(=S)SC(C)(C)C1N(O)C(=O)NC1CCCCC1", "note": "(configuration not stated)", "Potency": "inactive"},
      {"smiles": "C=C(C)n1c(=O)n(Cc2ccccc2C)c2ccccc21", "Potency": "inactive"},
      {"smiles": "Cc1ccc(C(=O)c2c(C)oc3c2C(=O)C(=O)c2ccccc2-3)cc1", "Potency": "inactive"},
      {"smiles": "Cn1c(=O)oc2cc(S(=O)(=O)N3CCc4ccccc43)ccc21", "Potency": "inactive"}
    ]}
  ]
}
